Rows were chosen to be rich in hits. Some 3.7% of all compounds tested hit in one or more screens of this group.
Nrf2 block: Nrf2 qHTS screen for inhibitors | A549 ARE-Fluc reporter, luciferase luminescence, 18-24 h | 2.1% of 360,000 active | Potency, µM (highest dose often 46 µM), without a hit: at the highest dose activity change, negative = inhibition, most hits filed as inhibitors; also: potency is read from the fitted curve at half-maximal effect; % is scaled to controls: 0 for no effect and ±100 for the full control effect; nearly all actives have a fitted effect of over 60% in size
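Nrf2 function is reported as luminescence of an ARE-controlled luciferase in A549 cells. Compounds were tested at several concentrations, and a CellTiter-Fluor read on the same wells flagged cytotoxicity.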
A549 viability: Nrf2 qHTS screen for inhibitors: counterscreen for cytotoxicity; A549 ARE-Fluc cells, CellTiter-Fluor viability, 18-24 h; Potency, µM (doses to about 46 µM), for the others: top-dose activity change, negative = cytotoxicity, actives largely listed as inhibitors; 0.16% of 390,000 active; AID 504648, 2011; also: potency is read from the fitted curve at half-maximal effect; % is scaled to controls: 0 for no effect and ±100 for the full control effect
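A549 ARE-Fluc cells in 5% FBS OPTI-MEM, 5000 cells/well, rested 2 h then exposed to compounds in concentration-response for 18-24 h at 37 °C. Viability by CellTiter-Fluor fluorescence (Ex 405/Em 525) after 30 min; luciferase luminescence (BugLite, 15 min, RT) read afterwards.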
IL2 activator: qHTS of IL-2 Activators; activation, % (series mostly up to about 46 µM); IL-2 activation reporter assay, cell-based qHTS; stimulated with anti-CD3/CD4/CD28 beads; in transgenic mouse T cells; 0.065% of 360,000 active; in the data active = activation above about 50%; inconclusive = mostly about 30% to 49%; also: 0% is about no effect
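Using fluorescent plate cytometry, EGFP and DsRed are detected in transgenic mouse T cells stimulated 18 h at 37 degrees C with antibody-coated beads after 60 min compound pretreatment.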
ClpP mod: qHTS Assay for Activators of ClpP | ATP-dependent Clp protease proteolytic subunit (Bacillus subtilis (strain 168)), P80244 | purified B. subtilis ClpP, FRET peptide cleavage, 20 min | Potency, µM (titrated, usually from 57.5 µM), inactives show top-dose activity change, negative = active | 1.9% of 340,000 active | AID 651965, 2013; active = well fitted falling curve with a large enough effect; inconclusive = small, poorly fitted or top-dose-only effect; inactive = no such curve, though single readings can be large or run the other way; also: potency is read from the fitted curve at half-maximal effect; the source files actives as falling curves though it sought activators and does not explain the sign; nearly all actives have a fitted effect of over 65% in size
Target sequence (P80244 whole entry, looked up): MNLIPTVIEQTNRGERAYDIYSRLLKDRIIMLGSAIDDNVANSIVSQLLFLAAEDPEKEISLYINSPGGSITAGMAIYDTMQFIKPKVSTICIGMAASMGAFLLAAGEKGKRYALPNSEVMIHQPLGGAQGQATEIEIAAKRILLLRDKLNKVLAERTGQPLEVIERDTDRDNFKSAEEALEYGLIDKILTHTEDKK
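Purified B. subtilis ClpP, 10 microg/mL final in Tris/HCl pH8 with KCl, BSA, glycerol and Tween-20, cleaved an Abz/nitrotyrosine-quenched decapeptide. Fluorescence (ex 320, em 430) was read at 0 and 20 min at room temperature. Delta was normalized to 5.8 microM ADEP and DMSO/no-enzyme controls.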
Nrf2 ARE act: qHTS of Nrf2 Activators | AREc32 ARE-luciferase reporter (MCF7-derived line), luminescence, 24 h | Potency, µM (doses to about 46.1 µM), inactives show at the highest dose activation, most hits filed as activators | 0.31% of 410,000 active; also: potency is read from the fitted curve at half-maximal effect; % of control where 0% means no effect; nearly all actives have a fitted effect of over 65% in size
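Quantitative high-throughput format: AREc32 reporter cells, 1000 per well, received compound by pin transfer and were incubated 24 hr at 37 deg C, 5% CO2, before Steady-Glo luminescence detection.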
miR-21 act: qHTS Assay for Modulators of miRNAs and/orActivators of miR-21. Potency, µM (highest dose often 38.3 µM), for inactives: at the highest dose activity change, positive = activation, hits mostly activators. HeLa miR-21 FLuc reporter, luciferase, 48 h. 340,000 tested, under 10 active;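 also: % of control where 0% means no effect; miR-21 action dims this reporter so a rising signal means less miR-21 action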
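Using DMEM plus 10% FBS, HeLa miR-21-FLuc cells are incubated with test compounds (final up to about 40uM) for 48 hours; firefly luciferase signal is then imaged following reagent-mediated lysis.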
Starred values were filed as active, the others as inactive; ? = inconclusive; / = not tested or not shown; [ ] = remark or other dose. Unless noted, calls follow the shape of the dose curve; as a rule, active = well fitted curve in the direction sought with a large enough effect; inconclusive = small, poorly fitted or top-dose-only effect, or another doubt; inactive = no such curve, though single readings can be large; an effect the other way counts as inactive or inconclusive.

SMILES | Nrf2 block | A549 viability | IL2 activator | ClpP mod | Nrf2 ARE act | miR-21 act
O=C(Nc1ccc(F)cc1)c1ccc(CN2CCc3ccccc3C2)cc1 | 5.8µM* | -1% | 0 | 1% | 3% | 9%
O=C(COc1ccc(Br)cc1CO)Nc1ccccc1F | / | 0% | -2 | 10µM* | 4% | -52%
COC(=O)C1=CN(CC2CCCO2)C=C(C(=O)OC)C1c1ccccc1C(F)(F)F (stereo not drawn) | 11% | 5% | 1 | 32µM* | 0% | -5%
CC(NCc1ccc2c(c1)n(C)c(=O)n2C)c1ccccc1 (stereo not drawn) | -9% | -5% | / | -3% | -1% | 5%
CCn1c(=O)c2sccc2n2c(CCC(=O)N3CCN(c4ccccc4OC)CC3)nnc12 | 2% | 3% | / | -15% | 0% | 2%
CC(=O)Oc1ccc2c(c1)OC(c1ccccc1)CC21CC(C)(C)NC(=S)N1 (stereo not drawn) | -23% | 1% | 0 | -2% | 0% | -2%
N#Cc1ccccc1NC(=O)C(=O)NCCc1csc(-c2ccc(C(F)(F)F)cc2)n1 | / | -1% | / | 4% | 0% | 2%
Cc1noc(C)c1-c1ccc2ncnc(NCc3ccccc3F)c2c1 | 21µM* | 3% | / | / | / | /
c1ccc(-c2ccc(-c3nc(-c4cccnc4)no3)cc2)cc1 | ? | 21% | 0 | 14µM* | 1% | -50%
Cc1ccc(S(=O)(=O)N2C(=O)c3cccc4cccc2c34)cc1 | 15µM* | ? | -1 | -9% | 0% | 18%
O=S(=O)(c1ccc2c(c1)OCCO2)N1CCN(S(=O)(=O)c2ccc(F)cc2F)CC1 | 7% | 2% | / | / | / | /
COC(=O)c1cc(COc2ccc3c4c(c(=O)oc3c2)CCCC4)c(C)o1 | 3% | -1% | 0 | -15% | 2% | 0%
CCc1ccc(-c2nn(CC(=O)NC3CCCCC3)c3c2cnc2ccc(OC)cc23)cc1 | 11% | -1% | / | -17% | 1% | -8%
Cc1ccc(C)c(NC(=O)CN(C)C(=O)c2ccc3[nH]c4c(c3c2)CC(C)CC4)c1 (stereo not drawn) | 18µM* | ? | -4 | -5% | 3% | /
COC(=O)c1c(N)sc(Cc2ccccc2)c1C | 5% | 5% | -3 | 1% | 0% | 2%
COc1ccc2[nH]c(=O)c(-c3noc(-c4ccccc4)n3)cc2c1 | ? | -8% | 1 | -12% | 3% | -37%
CCOc1cc(S(=O)(=O)N2CC=C(c3ccc(F)cc3)CC2)c(OCC)cc1-n1cnnn1 | ? | -6% | 0 | ? | 0% | ?
Cc1[nH]n(-c2ccc(Br)cc2)c(=O)c1/C=N/NC(=O)c1ccccc1 | ? | ? | 0 | 1% | 3% | -19%
CC(=O)N1CCCc2cc(S(=O)(=O)Nc3ccc(C)c(C)c3)ccc21 | ? | -1% | / | / | / | /
COC(=O)c1ccccc1S(=O)(=O)Nc1cc(=O)c2ccccc2[nH]1 | ? | 13% | / | / | / | /
Cc1ccc(N2C(=O)CC(Cc3ccc(Cl)cc3)C2=O)cc1 (stereo not drawn) | 2% | 11% | 0 | 7.1µM* | 0% | 7%
Cc1c(C(=O)OCC(=O)NCCN2C(=O)CSC2=O)oc2c1ccc1ccccc12 | ? | 4% | 2 | 32µM* | 1% | -27%
O=C(Nc1nc2c(s1)CCCC2)c1cccc(S(=O)(=O)N2CCCc3ccccc32)c1 | 21µM* | 1% | -1 | ? | 4% | 15%
COC(=O)c1ccc(NC(=O)C2CC2)o1 | 4% | 0% | -1 | 14µM* | 0% | -1%
CCOc1cc(S(=O)(=O)NCCc2cccc(C)c2)c(OCC)cc1-n1cnnn1 | -11% | 13% | 0 | 32µM* | 0% | 1%
SMILES | Nrf2 block | A549 viability | IL2 activator | ClpP mod | Nrf2 ARE act | miR-21 act
CCCOc1ccc(-c2nc(C#N)c(N3CCN(CC)CC3)o2)cc1 | ? | -4% | 0 | 28µM* | 0% | -10%
CCCCCn1c(N2CCC(Cc3ccccc3)CC2)nc2c1c(=O)[nH]c(=O)n2C | 23µM* | ? | -4 | 0% | -1% | /
COc1ccc(NS(=O)(=O)c2ccc(NC(=O)c3ccc(Br)cc3)cc2)nn1 | 21µM* | -4% | -1 | -2% | 5% | 3%
O=C1NC(c2ccc(O)cc2)Nc2ccccc21 (stereo not drawn) | -1% | ? | 2 | ? | 4% | 8%
CSc1nc2c(c(-c3ccc(O)cc3)c1C#N)CCC2 | -28% | 0% | -1 | -6% | 0% | -5%
CCCCNC(=O)CN1C(=O)c2c(c3ccccc3n2C)C1c1ccc(OC)cc1 (stereo not drawn) | 6% | -11% | / | 32µM* | 0% | 24%
O=S(=O)(c1ccc(Oc2ccc(Br)cc2F)nc1)N1CCCCC1 | 16µM* | -15% | -2 | -1% | 0% | 4%
O=C(COC(=O)c1ccccc1Br)NCCC1=CCCCC1 | 21% | 9% | 0 | / | 2% | -31%
CC(=O)c1ccc(NC(=O)c2ccc(-c3nc(CSc4ccccc4)c(C)o3)cc2)cc1 | 10µM* | 1% | / | -5% | 1% | 7%
CCCCNc1nc2c(S(=O)(=O)c3ccc(C)c(C)c3)nnn2c2ccsc12 | -4% | -1% | / | 28µM* | -1% | -30%
COc1ccc(C(=O)N(Cc2ccccc2)Cc2ccccc2)cc1COc1ccc(NC(C)=O)cc1 | ? | -13% | / | / | / | /
c1cncc(-c2noc(-c3ccc4ccccc4c3)n2)c1 | ? | -10% | 0 | 0% | 1% | -46%
O=C(Nc1cc(F)ccc1F)C1CCN(c2nc3ccccc3n3cccc23)CC1 | 7% | -14% | / | ? | -1% | ?
COc1ccccc1-c1nn2c(C(F)(F)F)nnc2s1 | -2% | -8% | -2 | 13µM* | 0% | 0%
CN(C(=O)c1ccco1)c1nnc(-c2ccc(F)cc2)s1 | 3% | 0% | -1 | / | 7.1µM* | -39%
O=C(COc1ccccc1C(=O)Nc1ccccc1)c1ccc(Br)cc1 | 21µM* | ? | -4 | / | 0% | -4%
Cc1ccc(C)c(NC(=S)NC(NC(=O)Cc2ccccc2)C(Cl)(Cl)Cl)c1 (stereo not drawn) | ? | ? | -5 | -2% | 3% | -2%
CCc1cc2c(=O)c(-c3cnn(-c4ccccc4)c3)c(C)oc2c(CN2CCCCC2)c1O | ? | -14% | 3 | 28µM* | 0% | -5%
COc1ccc(C(C(=O)NCc2ccccc2)N(C(=O)Cn2nnc3ccccc32)c2cccc(OC)c2)cc1 (stereo not drawn) | -13% | -8% | / | 1% | -1% | 1%

Screening data from PubChem BioAssay.
